Compound activity (PubChem BioAssay)
In the library only some 19% were active in any assay of this set; here they are far more common.
ELG1 DNA repair – ELG1-dependent DNA repair inhibition | HEK293T ELG1-luciferase reporter, luminescence, 16 h; DNA damage induced by 5-fluorouridine | Potency, µM (doses to about 46.1 µM), for the others: at the highest dose activity change, negative = inhibition, actives largely listed as inhibitors | 330,000 compounds, 2.3% hits; further: potency means the concentration at half of the fitted maximal effect; nearly all actives have a fitted effect of over 55% in size
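In this reporter screen, reduction of luminescence relative to DMSO vehicle indicated activity. Compounds and 5-fluorouridine were added together to 2,000 cells per well, incubated for 16 hr at 37 °C, then developed with ONE-Glo.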
HT1080NT lethal – kills 2HG-producing HT-1080-NT fibrosarcoma cells. HT-1080-NT fibrosarcoma viability, CellTiter-Glo ATP luminescence, 48 h. Potency, µM (doses to about 46.1 µM), without a hit: at the top dose activity, negative = less viability, usual class: cytotoxic. 360,000 compounds, 1.6% hits. AID 686970;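 further: NT is the 2HG producing partner of a matched IDH1 knockdown line; potency means the concentration at half of the fitted maximal effect; 0% = DMSO-treated cells and -100% = media-only wells without cells; nearly all actives have a fitted effect of over 55% in size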
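HT-1080-NT; 750 cells/well; 5% FBS RPMI; 48 h compound, 37 degrees C; CellTiter-Glo luminescence; curve fitting and curve-class assignment.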
DT40 TDP1 no CPT – qHTS for Inhibitors of human tyrosyl-DNA phosphodiesterase 1 (TDP1): qHTS in cells in absence of CPT. DT40 Tdp1-/- hTDP1 cells, no CPT, ATP luminescence, 48 h. Potency, µM (titrated, usually from 46.2 µM), inactives show at the highest dose activity change, negative = growth inhibition, hits mostly inhibitors. 420,000 compounds, 15% hits; further: potency means the concentration at half of the fitted maximal effect; nearly all actives have a fitted effect of over 55% in size
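Chicken DT40 Tdp1-/- cells stably complemented with human TDP1 were seeded at 400 cells/well with DMSO in place of 20 nM camptothecin. After compound pinning, cells grew at least 48 hr at 37 °C; viability read by CellTiter-Glo luminescence.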
IL-1B inflam inh – inhibitors of inflammasome signaling (IL-1 beta secretion). THP-1 LPS/ATP IL-1B secretion, AlphaLISA, 16 h; stronger effect = lower value. activity change, % at 57.5 µM. 360,000 compounds, 4.7% hits; in the data active means activity change below about -50%; inconclusive means mostly about -30% to -49%
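Secreted IL-1B measured by AlphaLISA bead assay after 16 h compound exposure of THP-1 cells; compounds (final up to 57.5 uM) added 1 h before LPS (250 ng/mL) and ATP (1.25 mM) stimulation; lower signal means less secretion.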
HT1080 IDH1KD tx – kills HT-1080 cells with IDH1 knockdown | HT-1080 IDH1 knockdown viability, ATP luminescence, 48 h | Potency, µM (doses to about 46.1 µM), inactives show top-dose activity, negative = toxicity, hits mostly cytotoxic | 360,000 compounds, 2% hits | AID 686971;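 further: potency means the concentration at half of the fitted maximal effect; 0% = DMSO wells and -100% = cell-free medium wells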
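After a 2 h attachment period, IDH1KD HT-1080 cells took pin-transferred compound for 48 h at 37 °C; ATP-based luminescence after 10 min room-temperature reagent incubation reported viability.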
TDP1 cell CPT – DT40-hTDP1 cell growth loss with CPT; 420,000 compounds, 12% hits; Potency, µM (titrated, usually from 46.2 µM), without a hit: at the top dose activity change, negative = growth inhibition, hits mostly inhibitors; chicken DT40 Tdp1-/-;hTDP1 cells + 20 nM CPT, ATP luminescence, 48 h; further: potency means the concentration at half of the fitted maximal effect; nearly all actives have a fitted effect of over 55% in size
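Chicken DT40 Tdp1-/- cells stably complemented with human TDP1 were seeded at 400 cells/well in medium containing 20 nM camptothecin, exposed to pin-transferred compounds, and grown at 37 °C for at least 48 hr. Viability was read as ATP luminescence.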
The depositor's hits bear a star; ? = inconclusive; nt = no result shown; ! = a repeat was not active; [ ] = dose if it differs, or a comment. Unless noted, the call rests on the fitted dose curve; in most records, active means well fitted curve in the direction sought with a large enough effect; inconclusive means small, poorly fitted or top-dose-only effect, or another doubt; inactive means no such curve, though single readings can be large; an effect the other way counts as inactive or inconclusive. Unless noted, on the % scale 0 is the no-effect control and ±100 the full control effect.

SMILES | ELG1 DNA repair | HT1080NT lethal | DT40 TDP1 no CPT | IL-1B inflam inh | HT1080 IDH1KD tx | TDP1 cell CPT
COc1ccc(CN2C[C@@H](CO)O[C@@H](n3cnc4c(N5CCCC5)ncnc43)C2)cc1 | nt | -0.7% | ? | 6.1 | -1.9% | ?
CCOC(=O)[C@]12CCCC=C1N(Cc1ccco1)C(=O)[C@H](CC(=O)N1CCSCC1)C2 | nt | 18.1% | ? | 1.7 | 11.9% | ?
COc1cc2nc(N(C)C)c(CNCc3cccc4ccccc34)cc2c(OC)c1OC | nt | nt | ? | nt | nt | -6.0%[9.04 µM]
O=c1[nH][nH]c2c1[C@H](c1ccc(Cl)cc1)O[C@H](C1CCCCC1)C2 | nt | 13.5% | -24.0% | 12.9 | -0.7% | -22.7%
Cc1nc2ncnn2c(N2CCN(C(c3ccccc3)c3ccccc3)CC2)c1C | nt | -15.4% | 13µM* | -8.3 | ? | 20.6µM*
COc1ccc(N(CC(=O)Nc2ccc(OC)cc2OC)S(=O)(=O)c2ccccc2)cc1 | ? | -23.8% | 18.4µM* | 13.7 | ? | 23.1µM*
COC(=O)c1cn(NC(=O)c2cccc(F)c2)c(=O)c2ccccc12 | -2.0% | 8.2% | -20.8% | 12.1 | 5.6% | -1.3%
CCc1cc(/C(Cc2ccccn2)=N\O)c(O)cc1O | ? | ? | -29.1% | -6.3 | 12.6µM* | ?
Cc1cc(CN2CCC(n3nccc3NC(=O)c3ccccc3Cl)CC2)cc(C)c1O | 11.6% | 2.8% | -26.1% | -4.8 | 8.8% | -7.5%
CCOc1c(CNCCCSc2nc(C)cc(C)n2)cccc1OC | -0.3% | ? | ? | 7.5 | -18.9% | 20.6µM*
Nn1cnc2c(c1=O)C1(CCCCC1)Cc1ccccc1-2 | -4.1% | -9.9% | 8.2µM* | 0.0 | -9.7% | 9.2µM*
CCC1Cc2[nH][nH]c(=O)c2C(CC)O1 (stereo not drawn) | nt | 12.4% | -17.1% | 5.3 | 2.9% | -8.0%
Cc1ccc(S(=O)(=O)N(C)C[C@@H]2OCCCC[C@@H](C)Oc3ccc(NS(=O)(=O)c4c(C)noc4C)cc3C(=O)N([C@H](C)CO)C[C@@H]2C)cc1 | nt | -8.6% | 11.6µM* | -21.2 | -22.4% | 16.4µM*
Nc1ccc2ncccc2c1N | 10.3µM* | 0.7% | ? | 0.0 | -6.4% | ?
O=C(CSc1nc2ccccc2c(=O)n1Cc1ccco1)c1ccc(F)cc1 | ? | -5.5% | 23.1µM* | 0.1 | ? | 11.6µM*
Cc1ccccc1CSc1ncc(CO)n1Cc1ccc(F)cc1 | nt | nt | ? | nt | nt | 18.4µM*
COc1cc(OC)c(N(C)S(=O)(=O)c2cccc(C(=O)NC(C)C3CC4CCC3C4)c2)cc1Cl (stereo not drawn) | -9.5% | 4.1% | 23.1µM* | 18.3 | -1.8% | 18.4µM*
CC1=CC(C)(C)N2C(=O)C3(SCC(=O)N3c3ccc(F)cc3)c3cc(C)cc1c32 (stereo not drawn) | 0.0% | -16.1% | 10.3µM* | -16.1 | -4.4% | 29.1µM*
CC(=O)NC(CC(=O)NNC(=O)COc1c(C)cccc1C)c1ccccc1 (stereo not drawn) | 4.4% | 7.9% | -0.8% | 19.9 | 6.3% | -1.2%
O=C(CCN1C(=O)C2CC=CCC2C1=O)Nc1cc(C(F)(F)F)ccc1N1CCCC1 (stereo not drawn) | -2.9% | 2.1% | -5.0% | 13.2 | -9.5% | ?
CCOc1ccc(C(=O)Nc2cccc(-c3nc4cc(Cl)cc(Cl)c4o3)c2)cc1 | nt | nt | -11.9% | nt | nt | -21.2%
Cc1cccc(-c2ocnc2C(=O)N2CCN(C(=O)c3cccs3)CC2)c1 | -0.6% | 0.0% | ? | -11.7 | -3.0% | -10.5%
Cc1ccc(C(=O)N2CCN(c3cccc(Cl)c3)CC2)cc1-n1c(C)nc2cccnc21 | nt | nt | 9.2µM* | nt | nt | 10.3µM*
CCOC(=O)N(C)C[C@@H]1OCc2cnnn2CCCC(=O)N([C@H](C)CO)C[C@H]1C | nt | 14.0% | 0.2% | 14.7 | 5.4% | -1.6%
O=C(NCCN1CCC(n2c(=O)[nH]c3ccccc32)CC1)C(c1ccccc1)c1ccccc1 | nt | ? | 16.4µM* | -79.7* | ? | 16.4µM*
SMILES | ELG1 DNA repair | HT1080NT lethal | DT40 TDP1 no CPT | IL-1B inflam inh | HT1080 IDH1KD tx | TDP1 cell CPT
Cc1ccc(NC(=S)N/N=C/c2c(C)[nH]c3ccccc23)cc1 | 2.8% | ? | 29.1µM* | -0.7 | ? | ?
Cc1ccc(-c2nnc(Nc3ccc(Cl)c(Cl)c3)c3ccccc23)cc1S(=O)(=O)NCCO | nt | nt | 18.4µM* | nt | nt | 18.4µM*
CCOC(=O)c1ccc(NC(=O)c2ccnn2C)cc1 | nt | 12.6% | 2.8% | 2.8 | 4.6% | 1.5%
C[C@@H]1CN(Cc2ccc3c(c2)CN(Cc2nc(-c4ccccc4)cs2)CCO3)C[C@H](C)O1 | nt | nt | 23.1µM* | nt | nt | -7.2%[9.04 µM]
COc1ccc(C2/C=C\CN(S(=O)(=O)c3ccc(C)cc3)[C@H](Cc3ccccc3)C(=O)N2Cc2ccc(F)cc2)cc1 (stereo partly drawn) | 7.7% | 9.5% | ? | 12.4 | 8.3% | ?
COc1ccccc1CNS(=O)(=O)c1ccc2c(c1)NC(=O)CC(=O)N2 | nt | nt | -15.2% | nt | nt | 6.4%
COc1ccc(/C(C)=N/NC(=O)c2cc(-c3cccnc3)nc3ccccc23)cc1 | 9.7% | 9.1% | -21.9% | 53.0 | 8.5% | -23.4%
Cc1ccc(C)c(N2CCN(CC3CCCCC3)CC2)c1 | -8.4% | -1.8% | ? | 25.4 | -6.6% | ?
CCN1CC(CCN2CCOCC2)C(c2ccccc2)(c2ccccc2)C1=O (stereo not drawn) | nt | nt | -3.3% | nt | nt | -1.7%
Oc1cc2c(cc1O)C(c1ccccc1)CNCC2 (stereo not drawn) | nt | -29.8% | 25.9µM*! | -1.6 | -22.6% | ?
Cc1ccc(CNC(=O)CN2C(=O)CCc3cc(S(=O)(=O)N4CCCCC4)ccc32)cc1 | nt | nt | ? | nt | nt | -21.5%
CN(C)C(=O)c1cccc(-c2cnc3c(NC=O)cc(-c4ccccc4Cl)cn23)c1 | nt | -12.3% | 5.17µM* | -53.3* | ? | 2.59µM*
CC(=O)SC[C@@H](Cc1ccccc1)C(=O)NCC(=O)OCc1ccccc1 | nt | nt | -24.7%[21.1 µM] | nt | nt | -6.9%[21.1 µM]
CCOC(=O)[C@]12CCCC=C1N(Cc1ccc(Cl)cc1Cl)C(=O)[C@H](CC(=O)NCC13CC4CC(CC(C4)C1)C3)C2 | nt | -16.1% | 18.4µM* | -6.0 | ? | ?
Cc1ccc(OCC(=O)N(Cc2nnc(-c3ccccc3Cl)o2)C2CC2)cc1C | -29.2% | 6.8% | ? | -7.5 | 0.8% | ?
CCN(CC)C(=O)c1ccc(-c2nnc(Nc3ccc(C(=O)N(C)C)cc3)c3ccccc23)cc1 | ? | -6.9% | 16.4µM* | ? | -6.6% | ?
CCN(c1ccccc1)S(=O)(=O)c1ccc(C(=O)Nc2cccc(C)n2)cc1 | ? | 0.0% | 11.6µM* | ? | -14.5% | 23.1µM*
